# Data: PubChem BioAssay AID623923 (Vanderbilt Specialized Chemistry Center, 2012)
# Activity calls are given as the source filed them. The rule behind the calls is not given here.
# Experiment: PubChem AID 623923
# Settings: Ricerca radioligand binding panel, % inhibition, at 10 µM, stronger effect = higher value
smiles,measurement,setting,value
COc1ccc(C)c2sc(NC(=O)c3ccncc3)nc12,inhibition,5-HT2B binding,70%
same,inhibition,DAT transporter binding,13%
same,inhibition,GABA-A muscimol site binding,47%
same,inhibition,NET transporter binding,18%
same,inhibition,PAF receptor binding,34%
same,inhibition,adenosine A2A binding,100%
same,inhibition,adenosine A3 binding,99%
same,"inhibition of radioligand binding, adenosine A1",,91% (active)
same,inhibition,hERG binding,13%
same,inhibition,muscarinic M1 binding,-3%
same,inhibition,muscarinic M2 binding,-2%
same,inhibition,muscarinic M3 binding,3%
same,inhibition,sigma 1 binding,39%
